High-throughput results: PubChem BioAssay, National Center for Advancing Translational Sciences (NCATS)
A selection: hits, their analogues and other compounds. The true share with any hit is near 4.6%.
TRHR enhancer: TRH receptor (human) allosteric enhancement. AID 493056. P34981. actives 0.66% (n = 360,000). TRHR cells, fluo-8 calcium fluorescence, EC20 TRH enhancement. enhancement, % at 2 µM; in the data active = enhancement above about 30%; also: 0% is about no effect
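Enhancer read-out: after compound pinning and an initial kinetic agonist-mode read, an EC20 of TRH (10 nM final) was injected and fluo-8 calcium signal (Ex 480/Em 530) followed at 1 s/cycle for 100 cycles in TRHR-expressing cells.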
TRHR ag: TRH receptor (human) agonism. P34981. TRHR cells, calcium flux fluo-8, FDSS agonist mode. activation, % at 2 µM. actives 0.18% (n = 360,000); also: 0% is about no effect
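Read-out: compound-evoked intracellular calcium rise in TRHR cells, fluo-8 dye, kinetic FDSS fluorescence at 1 s/cycle following a 10-cycle baseline. Cells cultured overnight before dye loading (30 min–1.5 h, RT).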
D1 ag: agonists of human D1 dopamine receptor | P21728 | HEK293 T-REx D1 cells, calcium flux, agonist mode | activation, % at 2 µM | actives 1% (n = 360,000) | AID 504660; also: 0% is about no effect
Target sequence (P21728 whole entry, looked up): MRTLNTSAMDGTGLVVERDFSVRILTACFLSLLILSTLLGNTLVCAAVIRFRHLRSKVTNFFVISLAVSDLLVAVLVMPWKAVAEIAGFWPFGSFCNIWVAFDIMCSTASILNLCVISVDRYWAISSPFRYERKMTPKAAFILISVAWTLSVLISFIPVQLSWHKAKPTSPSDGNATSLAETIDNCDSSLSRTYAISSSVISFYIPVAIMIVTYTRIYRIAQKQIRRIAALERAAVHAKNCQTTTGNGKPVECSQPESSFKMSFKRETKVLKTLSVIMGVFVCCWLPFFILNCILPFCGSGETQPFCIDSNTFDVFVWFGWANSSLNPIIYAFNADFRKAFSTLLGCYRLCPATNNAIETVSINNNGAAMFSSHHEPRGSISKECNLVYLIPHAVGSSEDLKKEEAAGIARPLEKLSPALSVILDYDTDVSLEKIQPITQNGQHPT
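Inducible HEK293 T-REx D1 cells, force-coupled to calcium signalling, were plated at 4000 cells/well with tetracycline and held overnight at 30 C. After no-wash calcium dye loading, compound-evoked calcium rise over 180 s flagged agonists.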
D1 potentiator: human D1 dopamine receptor positive modulation; HEK293 TREx D1 cells, calcium flux, dopamine EC20 potentiation; potentiation, % at 10 µM; actives 0.036% (n = 360,000); in the data active = potentiation above about 30%; also: 0% is about no effect
D1 antag: human D1 dopamine receptor antagonism; AID 504652; HEK293 TREx D1 cells, calcium flux, dopamine EC80; hits give low values; actives 3.2% (n = 360,000); activity change, negative = inhibition, % at 10 µM; in the data active = activity change below about -30%; also: % is scaled to controls: 0 for no effect and ±100 for the full control effect
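Tetracycline-induced HEK293 T-REx cells with force-coupled D1 receptor were loaded with a no-wash calcium dye. Compound was added after a 10 s baseline and read kinetically for 180 s; EC80 dopamine was then added and calcium flux followed another 180 s.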
Active calls of the source: *; · = not tested or not shown; ! = not confirmed by another sample. Rule as the data show it, unless noted: active = activation above about 30%; inactive = the rest.

SMILES | TRHR enhancer | TRHR ag | D1 ag | D1 potentiator | D1 antag
O=C(c1ccccc1)c1ccc(OCC(O)CNCc2cccc(Cl)c2)cc1 (stereo unspecified) | 7 | 3 | 43* | -2 | -5
CCOc1ccc(CSC2=NCCN2)cc1Cl | -8 | 0 | 14 | -9 | -35*
Cc1ccc(CNc2c(C=O)c(=O)[nH]c3ccccc23)cc1 | 11 | 0 | 6 | -2 | -51*
COc1ccccc1N1CCN(Cc2cn[nH]c2-c2ccc(F)cc2)CC1 | 12 | -1 | 60* | -4 | 4
NS(=O)(=O)c1ccc(CCNc2nccn(-c3cccc(C(F)(F)F)c3)c2=O)cc1 | -2 | -1 | 3 | -5 | -32*
COc1ccc(CCNC(=O)Cc2c(C)c3cc4c(C)coc4c(C)c3oc2=O)cc1 | 1 | 0 | 0 | 2 | -4
Cc1ccccc1NC(=O)Cn1c(SCC(=O)Nc2ccc(F)cc2)nc2ccccc21 | -2 | 0 | 1 | 0 | -80*
CC(C)(C)C1(O)CC(C(F)(F)F)=NN1C(=O)Cc1ccc([N+](=O)[O-])cc1 (stereo unspecified) | -5 | 1 | 6 | -6 | -34*
CC(Oc1ccccc1)C(=O)Nc1ccc(OCc2cc(=O)n3ccsc3n2)cc1 (stereo unspecified) | 5 | -2 | 1 | -4 | 1
CCCCCCc1cc2cc(C(=O)OCC)c(=O)oc2cc1O | 3 | 13 | 16 | 3 | -1
CCCCN(C)CCCNC(=O)Cn1nc(CC)n2c(cc3sc(C)cc32)c1=O | 2 | 0 | 0 | -8 | -27
CCCCc1nc(SCc2ccc([N+](=O)[O-])cc2)n[nH]1 | -3 | 0 | 1 | -1 | -30*
CCOC(=O)C1CCCN(CCC(=O)Nc2cccc(F)c2)C1 (stereo unspecified) | 8 | 0 | 2 | -6 | 4
CC12CCC(=O)N1C(C(=O)N1CCN(c3cccc(Cl)c3)CC1)CS2 (stereo unspecified) | -16 | 0 | 9 | · | -61*
Cc1cc(CNC(=O)c2cc(COc3ccc(F)c(F)c3)on2)nn1C | 3 | 1 | 27 | 1 | -3
CCOc1ccccc1OCCN1CCCC1 | -8 | 0 | 6 | -1 | -34*
Cc1ccc(NC(=O)c2ccccc2NS(=O)(=O)c2ccc(Cl)s2)cc1S(=O)(=O)N1CCOCC1 | -23 | -1 | 34* | -6 | -50*
CCCC(C(=O)Nc1ccc(S(=O)(=O)N2CCOCC2)cc1)c1ccccc1 (stereo unspecified) | 8 | 4 | 37* | -1 | -7
COc1cc(C(=O)Nc2nonc2-c2ccc(Cl)cc2)cc(OC)c1OC | 2 | 8 | 30* | 3 | 14
NNC(=O)COc1ccc(-c2n[nH]c(C(F)(F)F)c2-c2ccc(Br)cc2)c(O)c1 | -3 | 2 | 39* | -8 | -37*
Cc1ccc(NC(=O)CCCSc2ccccc2)cc1S(=O)(=O)N1CCOCC1 | 14 | 1 | 4 | -15 | -40*
CCc1oc(C(=O)OC)cc1CSC(=N)N | -3 | -1 | 5 | -7 | -23
O=S(=O)(NCc1ccc(C(F)(F)F)cc1)c1ccc(-n2cnnn2)cc1 | -12 | 0 | 10 | -5 | -39*
CN(C)CCNc1ncnc2sc(-c3ccccc3)cc12 | 3 | -2 | 1 | -1 | 1
O=C(Cc1ccccc1)N1CCN(C(=O)c2ccco2)CC1 | 2 | 1 | -1 | -5 | 9
SMILES | TRHR enhancer | TRHR ag | D1 ag | D1 potentiator | D1 antag
CCOC(=O)c1cc(S(=O)(=O)NCc2ccc(Cl)cc2)[nH]n1 | -5 | 0 | 2 | -1 | -32*
COc1ccc(N2CC(NC(=O)/C=C\c3ccc4c(c3)OCO4)CC2=O)cc1 (stereo unspecified) | 4 | 0 | -3 | -2 | ·
COc1ccc(NC(=O)Nc2nc(C)cc(C)n2)c(OC)c1 | -6 | 1 | 1 | -12 | -34*
O=C(Nc1ccc(Cl)cc1)Nc1ccon1 | 1 | 0 | 17 | -7 | -24
O=C(NCCc1ccc(Cl)cc1)c1cc(S(=O)(=O)N2CCCCC2)c[nH]1 | 3 | 0 | 4 | -7 | 31
CCC(O)(CCN1CCCCC1)c1ccccc1 (stereo unspecified) | -3 | 0 | 1 | 0 | 16
COc1cc(OC)c(OC)cc1CCC(C)NCCC(c1ccccc1)c1ccccc1 (stereo unspecified) | -2 | 7 | 78* | -7 | -15
Cc1nn(-c2ccc(F)cc2F)c2c1-c1nc(N3CCCC3)ncc1CC2 | 0 | 0 | 0 | -18 | -42*
COc1ccccc1CNC(=O)CN1C(=O)COc2ccc(S(=O)(=O)N3CCC(C)CC3)cc21 | -5 | -1 | 2 | 3 | 8
Cn1c(=NC(=O)C2CC2)sc2cccc(F)c21 | 1 | 0 | 3 | -6 | -41*
CC(C)C(=O)NC(=S)Nc1ccc(S(=O)(=O)NC2CCCCC2)cc1 | -2 | 1 | 11 | -5 | -32*
COC(=O)NN=C1CCC(c2ccccc2)CC1 (stereo unspecified) | -1 | 0 | 0 | 0 | 4
COc1cccc(CNC(=O)C2CCC(CNS(=O)(=O)c3cccc4nsnc34)CC2)c1 (stereo unspecified) | 2 | 0 | 5 | -7 | -41*
CC(Oc1cccc(Cl)c1)C(=O)N(C)CC(=O)Nc1ccc(N2CCOCC2)cc1 (stereo unspecified) | -1 | 5 | 3 | -3 | -9
COc1cccc(C(C(=O)NC2CCCC2)N(Cc2ccco2)C(=O)c2ccco2)c1OC (stereo unspecified) | 3 | -1 | 0 | -5 | -37*
CCOC(=O)c1c(NC(=O)COc2ccc(C)cc2C(C)(C)C)sc2c1CCC(C)C2 (stereo unspecified) | 5 | -1 | -1 | 3 | 5
O=C(Nc1ccn(Cc2ccccc2F)n1)c1ccc(COc2ccc(Br)cc2)cc1 | 3 | -1 | 52* | -10 | -54*
CC(C)Oc1cccc(C(=O)Nc2ccc3oc(-c4ccccc4)nc3c2)c1 | -5 | 2 | 8 | 0 | -9
COc1ccc(-n2c(C)cc(/C=C3\SC(=S)N(Cc4ccco4)C3=O)c2C)cc1 | 4 | 3 | 21 | -7 | -9
Cc1cc2nc3c(=O)[nH]c(=S)[nH]c3nc2cc1NC(=O)C(F)(F)F | 3 | 4 | 64* | 1 | 0
CC1CCc2nn(CC(=O)NCCCN3CCCC3=O)cc2C1 (stereo unspecified) | -5 | 0 | 1 | · | 21
Cc1ccc(S(=O)(=O)NCC(=O)NC2CCCCCC2)cc1 | 34* | 0 | 1 | 0 | 32
